From ChEMBL document CHEMBL1961873, “Compounds: GSK PKIS; Assays: Nanosyn kinase panel” (2012) come the findings set out here.

Test [1] deals with Tyrosine-protein kinase SYK (Homo sapiens) (UniProt P43405). To be noted: at 1 µM.
The target of test [2] is T1, Tyrosine-protein kinase Tec (Homo sapiens) (UniProt P42680).
T1 sequence (whole entry): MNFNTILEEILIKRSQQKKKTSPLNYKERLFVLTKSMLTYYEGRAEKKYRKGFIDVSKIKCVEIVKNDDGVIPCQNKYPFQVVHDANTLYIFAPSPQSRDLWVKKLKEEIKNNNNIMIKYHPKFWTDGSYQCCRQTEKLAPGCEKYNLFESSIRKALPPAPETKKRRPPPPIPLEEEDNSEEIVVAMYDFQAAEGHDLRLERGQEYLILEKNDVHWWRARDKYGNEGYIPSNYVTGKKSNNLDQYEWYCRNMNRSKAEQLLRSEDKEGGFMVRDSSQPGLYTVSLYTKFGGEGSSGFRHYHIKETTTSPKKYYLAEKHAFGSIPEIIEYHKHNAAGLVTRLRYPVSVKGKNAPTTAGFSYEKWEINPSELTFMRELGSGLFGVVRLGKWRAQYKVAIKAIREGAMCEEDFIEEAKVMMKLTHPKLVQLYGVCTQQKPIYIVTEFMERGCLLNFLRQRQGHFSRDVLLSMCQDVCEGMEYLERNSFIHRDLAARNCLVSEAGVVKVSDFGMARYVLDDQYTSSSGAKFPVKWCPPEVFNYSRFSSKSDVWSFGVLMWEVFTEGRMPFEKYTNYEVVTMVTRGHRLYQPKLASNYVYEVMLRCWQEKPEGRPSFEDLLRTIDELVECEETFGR
To be noted: at 0.1 µM.

In test [3] the target is T1, Tyrosine-protein kinase Tec (Homo sapiens). To be noted: at 1 µM.
In test [4] the target is Angiopoietin-1 receptor (Homo sapiens) (UniProt Q02763). To be noted: at 0.1 µM.
Chain of Angiopoietin-1 receptor (Homo sapiens) (Q02763 whole entry): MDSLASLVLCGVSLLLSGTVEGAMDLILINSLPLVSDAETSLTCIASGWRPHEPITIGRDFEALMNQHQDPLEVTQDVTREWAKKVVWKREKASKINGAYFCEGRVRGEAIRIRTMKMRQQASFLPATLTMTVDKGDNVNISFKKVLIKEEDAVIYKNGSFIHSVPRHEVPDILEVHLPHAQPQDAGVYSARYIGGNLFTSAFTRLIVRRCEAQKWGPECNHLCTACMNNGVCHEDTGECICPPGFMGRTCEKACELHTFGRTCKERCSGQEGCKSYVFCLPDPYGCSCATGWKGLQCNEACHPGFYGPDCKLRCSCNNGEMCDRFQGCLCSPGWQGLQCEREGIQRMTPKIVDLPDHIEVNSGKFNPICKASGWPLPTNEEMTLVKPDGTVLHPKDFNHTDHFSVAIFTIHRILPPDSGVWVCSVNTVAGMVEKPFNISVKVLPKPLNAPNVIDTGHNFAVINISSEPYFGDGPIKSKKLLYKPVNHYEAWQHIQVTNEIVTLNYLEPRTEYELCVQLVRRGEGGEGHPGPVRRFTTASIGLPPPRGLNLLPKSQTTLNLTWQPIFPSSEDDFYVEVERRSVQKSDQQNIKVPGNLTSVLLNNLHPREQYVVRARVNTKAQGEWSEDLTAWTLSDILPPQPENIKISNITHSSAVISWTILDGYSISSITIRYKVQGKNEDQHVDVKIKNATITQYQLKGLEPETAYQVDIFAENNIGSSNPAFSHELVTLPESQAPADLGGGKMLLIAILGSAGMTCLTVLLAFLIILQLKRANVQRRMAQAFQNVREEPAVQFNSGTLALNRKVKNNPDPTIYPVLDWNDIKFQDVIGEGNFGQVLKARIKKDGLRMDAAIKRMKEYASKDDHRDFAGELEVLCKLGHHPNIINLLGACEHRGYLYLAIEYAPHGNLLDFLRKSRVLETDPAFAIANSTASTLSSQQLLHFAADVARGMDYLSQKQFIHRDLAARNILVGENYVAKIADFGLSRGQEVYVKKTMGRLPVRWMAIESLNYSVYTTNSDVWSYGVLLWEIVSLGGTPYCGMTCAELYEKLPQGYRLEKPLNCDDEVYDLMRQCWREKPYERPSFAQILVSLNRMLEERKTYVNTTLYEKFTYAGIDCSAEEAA
For test [5] the target is unchanged. To be noted: at 1 µM.
Test [6] addresses T2, Non-receptor tyrosine-protein kinase TNK1 (Homo sapiens) (UniProt Q13470).
T2 sequence (whole entry): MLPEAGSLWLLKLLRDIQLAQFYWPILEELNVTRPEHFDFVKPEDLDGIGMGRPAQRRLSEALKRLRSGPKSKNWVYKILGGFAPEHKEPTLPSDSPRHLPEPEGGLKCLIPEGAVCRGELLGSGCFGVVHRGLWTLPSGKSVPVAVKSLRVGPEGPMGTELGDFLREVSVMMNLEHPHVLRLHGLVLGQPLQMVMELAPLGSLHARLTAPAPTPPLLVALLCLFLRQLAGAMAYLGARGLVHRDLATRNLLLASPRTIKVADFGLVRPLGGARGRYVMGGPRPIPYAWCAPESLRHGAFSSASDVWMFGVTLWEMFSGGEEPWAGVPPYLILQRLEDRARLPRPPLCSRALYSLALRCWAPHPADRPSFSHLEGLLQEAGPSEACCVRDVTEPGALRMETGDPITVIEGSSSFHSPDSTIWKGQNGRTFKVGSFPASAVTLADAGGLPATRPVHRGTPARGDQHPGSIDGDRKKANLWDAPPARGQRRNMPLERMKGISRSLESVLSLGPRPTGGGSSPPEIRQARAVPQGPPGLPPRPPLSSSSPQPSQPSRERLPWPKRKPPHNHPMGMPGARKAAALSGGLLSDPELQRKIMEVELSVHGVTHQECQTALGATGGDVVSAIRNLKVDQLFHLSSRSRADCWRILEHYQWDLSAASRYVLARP
To be noted: at 0.1 µM.

The target in test [7] is T2, Non-receptor tyrosine-protein kinase TNK1 (Homo sapiens). To be noted: at 1 µM.
Test [8] has as its target Activated CDC42 kinase 1 (Homo sapiens) (UniProt Q07912). To be noted: at 0.1 µM.
Test [9] shares this target. To be noted: at 1 µM.
For test [10], the target named is High affinity nerve growth factor receptor (Homo sapiens) (UniProt P04629). To be noted: at 0.1 µM.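 Also: each value is a mean of replicate percent inhibition readings against TRKA kinase.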
Chain of High affinity nerve growth factor receptor (Homo sapiens) (P04629 33-796 limits assumed): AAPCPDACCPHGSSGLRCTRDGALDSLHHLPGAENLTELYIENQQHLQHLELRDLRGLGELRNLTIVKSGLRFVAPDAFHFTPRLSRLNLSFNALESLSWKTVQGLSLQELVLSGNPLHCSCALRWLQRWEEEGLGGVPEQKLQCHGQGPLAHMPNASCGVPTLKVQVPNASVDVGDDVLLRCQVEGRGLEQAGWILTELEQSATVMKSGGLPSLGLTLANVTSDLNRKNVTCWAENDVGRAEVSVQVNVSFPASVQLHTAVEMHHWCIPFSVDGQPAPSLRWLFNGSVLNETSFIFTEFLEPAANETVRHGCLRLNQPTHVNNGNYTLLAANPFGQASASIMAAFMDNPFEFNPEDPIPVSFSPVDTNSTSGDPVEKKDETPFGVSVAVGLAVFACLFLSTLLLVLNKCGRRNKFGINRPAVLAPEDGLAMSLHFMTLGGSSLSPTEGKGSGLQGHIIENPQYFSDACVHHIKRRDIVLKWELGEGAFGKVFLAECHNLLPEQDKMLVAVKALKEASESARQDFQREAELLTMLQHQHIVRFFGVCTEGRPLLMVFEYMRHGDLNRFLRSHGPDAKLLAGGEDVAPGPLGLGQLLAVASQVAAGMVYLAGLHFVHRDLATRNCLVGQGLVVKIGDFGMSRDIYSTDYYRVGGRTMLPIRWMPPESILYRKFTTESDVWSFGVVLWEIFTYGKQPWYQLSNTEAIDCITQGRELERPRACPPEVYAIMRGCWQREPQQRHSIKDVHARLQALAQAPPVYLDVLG

Each structure is given as a SMILES string.

Chain of Activated CDC42 kinase 1 (Homo sapiens) (Q07912 whole entry, looked up): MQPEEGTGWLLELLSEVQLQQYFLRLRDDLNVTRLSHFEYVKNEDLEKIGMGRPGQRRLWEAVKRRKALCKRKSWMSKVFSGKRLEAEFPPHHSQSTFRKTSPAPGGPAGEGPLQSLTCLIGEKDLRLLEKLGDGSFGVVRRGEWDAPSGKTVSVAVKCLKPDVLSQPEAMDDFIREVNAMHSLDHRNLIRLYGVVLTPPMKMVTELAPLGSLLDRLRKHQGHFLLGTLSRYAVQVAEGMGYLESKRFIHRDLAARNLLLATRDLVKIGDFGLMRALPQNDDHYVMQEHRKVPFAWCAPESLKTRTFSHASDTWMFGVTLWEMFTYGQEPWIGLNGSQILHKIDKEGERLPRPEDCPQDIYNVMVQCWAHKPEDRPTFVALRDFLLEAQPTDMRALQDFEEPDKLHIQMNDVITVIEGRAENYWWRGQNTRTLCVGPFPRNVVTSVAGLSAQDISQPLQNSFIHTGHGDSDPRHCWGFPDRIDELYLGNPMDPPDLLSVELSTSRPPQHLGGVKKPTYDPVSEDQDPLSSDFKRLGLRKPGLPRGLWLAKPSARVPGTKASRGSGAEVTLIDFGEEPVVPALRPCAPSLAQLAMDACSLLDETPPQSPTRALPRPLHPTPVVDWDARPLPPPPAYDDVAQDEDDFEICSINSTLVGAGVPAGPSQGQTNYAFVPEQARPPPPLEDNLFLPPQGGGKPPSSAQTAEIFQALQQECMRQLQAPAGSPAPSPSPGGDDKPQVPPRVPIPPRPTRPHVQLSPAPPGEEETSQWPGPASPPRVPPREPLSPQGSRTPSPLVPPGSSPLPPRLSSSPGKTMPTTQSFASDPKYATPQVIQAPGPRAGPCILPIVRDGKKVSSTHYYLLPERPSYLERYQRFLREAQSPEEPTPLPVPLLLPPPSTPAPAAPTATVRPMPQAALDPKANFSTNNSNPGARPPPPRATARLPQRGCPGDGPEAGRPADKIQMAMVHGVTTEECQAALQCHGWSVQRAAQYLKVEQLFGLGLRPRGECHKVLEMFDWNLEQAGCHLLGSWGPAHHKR

The inhibition is the relative decrease from the control value, in per cent. With `COc1cc(/C=N/Nc2ncnc3c2cnn3C(C)C)ccc1O`, the inhibition turned out to be 35.4% in [1]; 3.27% in test [2]; 13.6% in [3]; 0.88% in test [4]; 12.2% in [5]; 1.37% in test [6]. The inhibition in test [7] is 7.79%; in test [8], 0.51%; in test [9] it was 5.5%; in test [10] it was 1.66%.

For `CCS(=O)(=O)c1ccc(OC)c(Nc2nccc(N(C)c3ccc4c(C)n[nH]c4c3)n2)c1`, the inhibition is -6.17% in test [1]; 4.3% in test [2]; 27% in test [3]; 6.69% in test [4]; 46.3% in test [5]; 40% in test [6]. The inhibition in [7] was found to be 82.5%; in test [8], 2.32%; in [9], 22.8%; in [10], 2.86%.

With `Cc1cc(-c2ccccn2)cc(C)c1/C=C/c1cncc(-c2nn[nH]n2)c1`, the inhibition was -0.42% in test [1]; 4.67% in test [2]; 12.4% in [3]; 2.01% in [4]; 8.32% in test [5]; 9.02% in test [6]. Moreover, the inhibition in [7] stood at 50.8%; in test [8], 0.32%; in test [9] it was 2.33%; in test [10], 2.23%.

With `NC(=O)c1cccc(Nc2nccc(Nc3cccc(F)c3)n2)c1`, the inhibition in test [1] was -2.49%; in [2], 6.51%; in test [3] it was 34.3%; in [4] it was 1.74%; in [5] it was 10.1%; in test [6], 6.18%. The inhibition is 44.3% in test [7], 2.29% in [8], 22.2% in [9] and 1.89% in test [10].

Turning to `NS(=O)(=O)c1ccc(-c2cc3ccncc3cc2OCc2ccccc2)cc1`, the inhibition amounted to 0.64% in test [1]; 2.94% in test [2]; 4.44% in test [3]; 1.38% in [4]; 3.06% in test [5]; 3.48% in test [6]. The inhibition in test [7] was 16%; in test [8], 0.6%; in test [9], 2.21%; in test [10] it was 4.15%.

As to `CN(C)C(=O)O[C@H]1CN[C@H](C#Cc2cc3ncnc(Nc4ccc(OCc5cccc(F)c5)c(Cl)c4)c3s2)C1`, the inhibition in test [1] is -0.76%; in test [2] it was 3.98%; in test [3] it was 6.52%; in test [4], 2.98%; in test [5] it was 5.32%; in test [6], 1.02%. Besides, the inhibition was 12% in test [7], 1.42% in test [8], 1.79% in [9] and 2.9% in test [10].

With `CN(C)c1cc2c(Nc3ccc4c(cnn4Cc4ccccc4)c3)ncnc2cn1`, the inhibition in test [1] is 0.09%; in [2] it was 3.97%; in [3] it was 9.92%; in [4] it was 2.74%; in test [5] it was 5.29%; in [6], 3.66%. Moreover, the inhibition was found to be 14.7% in test [7], 0.72% in test [8], 1.68% in [9] and 1.75% in test [10].

In the case of `O=S(=O)(CCOCc1ccc(-c2ccc3ncnc(Nc4ccc(OCc5cccc(F)c5)c(Cl)c4)c3c2)o1)c1ccccc1`, the inhibition was determined as 1.2% in test [1]; 0.41% in [2]; 0.9% in test [3]; 3.25% in [4]; 2.48% in [5]; 1.59% in [6]. Also, the inhibition in test [7] is 5.35%; in test [8], -0.03%; in test [9], -0.95%; in test [10] it was -0.1%.

Take `COC(=O)Nc1nc2cc(Oc3ccc(NC(=O)Nc4cccc(Br)c4)cc3)ccc2[nH]1`: the inhibition was 0.53% in test [1]; 4.37% in test [2]; 3.43% in test [3]; 31.3% in test [4]; 54% in [5]; 3.04% in test [6]. Moreover, the inhibition in test [7] came out at 8.8%; in test [8], 0.29%; in test [9] it was 0.1%; in test [10] it was 28.4%.

In the case of `Cc1ccc2c(c1)/C(=N/Nc1ccc(S(N)(=O)=O)cc1)C(=O)N2`, the inhibition is -2.83% in test [1]; 1.52% in test [2]; 4.33% in test [3]; -0.15% in test [4]; 2.63% in test [5]; -2.23% in test [6]. The inhibition in test [7] was 3.63%; in test [8] it was -0.48%; in test [9], -0.62%; in test [10], -1.8%.

Turning to `COC(=O)c1ccc2c(c1)C(=Cc1cc(Br)c(O)c(Br)c1)C(=O)N2`, the inhibition in test [1] was -1.69%; in test [2], 9.11%; in [3] it was 7.75%; in [4], 3.09%; in [5], 3.01%; in test [6] it was 25.5%. Moreover, the inhibition in test [7] was 70.2%; in [8], 0.88%; in test [9], 8.96%; in test [10] it was 2.4%.

For the compound `COc1cc2ncn(-c3cc(OCc4ccccc4S(C)(=O)=O)c(C#N)s3)c2cc1OC`, the inhibition was -2.95% in [1]; 7.94% in test [2]; 35.5% in [3]; 5.63% in test [4]; 14.6% in test [5]; 38.6% in test [6]. In addition, the inhibition in test [7] came out at 77.9%; in test [8], 6.02%; in test [9] it was 38%; in test [10], 5.48%.

As for `Cc1ccc(NC(=O)CC2CC2)cc1-c1ccc(C(=O)NCC2CC2)cc1`, the inhibition in [1] was determined as 0.5%; in [2] it was 5.07%; in test [3], 8.67%; in test [4], 2.75%; in [5], 6.74%; in test [6] it was 2.27%. The inhibition in test [7] amounted to 10.1%; in test [8], 0.82%; in test [9], 3.94%; in [10] it was 3.3%.

On to `COc1ccc(-c2nn3ncccc3c2-c2ccnc(Nc3cccc(C(F)(F)F)c3)n2)cc1`, for which the inhibition was -2.11% in test [1]; 1.14% in test [2]; 4.73% in test [3]; 2.11% in [4]; 9.2% in test [5]; 7.47% in [6]. Also, the inhibition worked out at 9.47% in test [7], 0.73% in test [8], 0.85% in test [9] and 1.79% in [10].

As for `CS(=O)(=O)CCNCc1nc(-c2ccc3ncnc(Nc4ccc(OCc5cccc(C(F)(F)F)c5)cc4)c3c2)cs1`, the inhibition in [1] was 2.72%; in test [2], 4.74%; in test [3], 5.07%; in [4], 5.84%; in [5] it was 6.51%; in test [6] it was 0.85%. The inhibition in test [7] stood at 2.82%; in test [8], 0.72%; in test [9] it was 3.3%; in [10] it was 0.13%.

For the compound `CN(C)C(=O)O[C@@H]1CN[C@@H](C#Cc2cc3ncnc(Nc4ccc(OCc5cccc(F)c5)c(Cl)c4)c3s2)C1`, the inhibition is 0.74% in test [1]; 2.88% in test [2]; 6.39% in [3]; 1.52% in [4]; 4.73% in [5]; 0.44% in test [6]. Further, the inhibition was 8.64% in test [7], -0.35% in test [8], -0.22% in [9] and -3.09% in test [10].
